# Laboratory results published in paper PMC7862700, “An all-to-all approach to the identification of sequence-specific readers for epigenetic DNA modifications on cytosine”.
# Tests used:
# Experiment in all cases: DAPPL (digital affinity profiling via proximity ligation, sequencing); 10 mM Tris-HCl pH 7.5, 50 mM NaCl, 1 mM DTT, 4% glycerol, room temperature, 30 min; GST-TFs on glutathione beads, 16-mer random dsDNA library, 0.1% formaldehyde crosslink after washing; high values mean tight binding
# FLI1 = target: T1, FLI1 (Homo sapiens, UniProt Q01543 1-452); conditions: protein: recombinant; tags: N-terminal GST; dsDNA, one strand shown
# T1 sequence: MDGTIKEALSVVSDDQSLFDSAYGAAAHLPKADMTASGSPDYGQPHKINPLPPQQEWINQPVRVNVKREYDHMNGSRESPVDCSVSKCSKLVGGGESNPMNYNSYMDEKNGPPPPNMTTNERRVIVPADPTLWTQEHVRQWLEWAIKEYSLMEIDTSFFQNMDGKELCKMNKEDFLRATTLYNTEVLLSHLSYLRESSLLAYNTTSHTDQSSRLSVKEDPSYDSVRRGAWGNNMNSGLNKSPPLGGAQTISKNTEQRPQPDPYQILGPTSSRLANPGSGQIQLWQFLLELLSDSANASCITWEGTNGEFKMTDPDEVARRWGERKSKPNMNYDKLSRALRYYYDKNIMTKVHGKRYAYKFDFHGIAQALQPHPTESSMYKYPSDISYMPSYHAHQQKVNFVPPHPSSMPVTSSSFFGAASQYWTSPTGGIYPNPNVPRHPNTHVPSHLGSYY
# Method in brief: (§1)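 Human transcription factors fused to GST were expressed in yeast, captured on glutathione beads, given DNA barcodes and pooled with a GST-only negative control. Pools were incubated with 200 nmole of a 16-mer random double-stranded DNA library in Tris/NaCl/DTT/glycerol buffer at room temperature for 30 min. They were then washed, crosslinked with 0.1% formaldehyde, proximity-ligated (BsaI/T4 ligase, 1 h, 37 °C), PCR-amplified and sequenced on an Illumina NextSeq500. Binding signal is each 6-mer's read frequency for a factor divided by its frequency for the GST control.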
# ELK1 = target: T2, ELK1 (Homo sapiens, UniProt P19419 1-428); conditions: protein: recombinant; tags: N-terminal GST; dsDNA, one strand shown
# T2 sequence: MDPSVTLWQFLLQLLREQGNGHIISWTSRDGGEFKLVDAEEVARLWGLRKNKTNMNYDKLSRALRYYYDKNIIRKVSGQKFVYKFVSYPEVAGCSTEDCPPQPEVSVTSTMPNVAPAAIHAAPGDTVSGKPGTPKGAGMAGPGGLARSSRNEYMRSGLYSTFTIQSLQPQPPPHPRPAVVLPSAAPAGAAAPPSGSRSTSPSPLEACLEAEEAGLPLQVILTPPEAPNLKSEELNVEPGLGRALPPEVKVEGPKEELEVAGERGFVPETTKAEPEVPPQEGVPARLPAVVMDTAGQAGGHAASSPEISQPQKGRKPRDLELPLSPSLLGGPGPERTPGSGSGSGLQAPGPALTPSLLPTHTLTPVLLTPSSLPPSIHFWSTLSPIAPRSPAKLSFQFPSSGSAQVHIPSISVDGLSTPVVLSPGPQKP
# Method in brief: as §1
# GABPA = target: T3, GABPA (Homo sapiens, UniProt Q06546 1-454); conditions: protein: recombinant; tags: N-terminal GST; dsDNA, one strand shown
# T3 sequence: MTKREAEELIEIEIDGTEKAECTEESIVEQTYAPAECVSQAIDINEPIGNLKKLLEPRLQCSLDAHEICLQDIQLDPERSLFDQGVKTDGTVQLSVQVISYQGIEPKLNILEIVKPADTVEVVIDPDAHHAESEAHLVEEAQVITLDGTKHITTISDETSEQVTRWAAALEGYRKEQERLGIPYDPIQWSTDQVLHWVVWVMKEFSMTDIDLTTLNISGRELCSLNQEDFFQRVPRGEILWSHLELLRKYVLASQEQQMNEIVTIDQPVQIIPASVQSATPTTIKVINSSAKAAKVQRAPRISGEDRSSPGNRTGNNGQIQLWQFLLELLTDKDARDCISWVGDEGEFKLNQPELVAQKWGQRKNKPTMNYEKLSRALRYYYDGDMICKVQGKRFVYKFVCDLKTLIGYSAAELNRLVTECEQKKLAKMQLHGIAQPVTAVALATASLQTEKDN
# Method in brief: as §1
# ERG = target: T4, ERG (Homo sapiens, UniProt P11308 1-479); conditions: protein: recombinant; tags: N-terminal GST; dsDNA, one strand shown
# T4 sequence: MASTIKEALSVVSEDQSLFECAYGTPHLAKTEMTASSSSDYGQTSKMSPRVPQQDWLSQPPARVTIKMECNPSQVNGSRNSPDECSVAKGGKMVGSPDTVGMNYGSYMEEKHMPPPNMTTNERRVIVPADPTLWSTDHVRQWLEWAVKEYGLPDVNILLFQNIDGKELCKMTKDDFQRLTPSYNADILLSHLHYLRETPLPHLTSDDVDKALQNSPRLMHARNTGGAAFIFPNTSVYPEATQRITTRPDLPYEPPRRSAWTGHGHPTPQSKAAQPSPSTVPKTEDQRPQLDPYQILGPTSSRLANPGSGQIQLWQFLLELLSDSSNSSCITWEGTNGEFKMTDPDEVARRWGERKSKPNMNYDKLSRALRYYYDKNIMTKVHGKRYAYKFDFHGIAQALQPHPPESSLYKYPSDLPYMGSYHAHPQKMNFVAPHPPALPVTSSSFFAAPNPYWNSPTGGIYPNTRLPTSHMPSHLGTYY
# Method in brief: as §1
# ELF1 = ELF1 (Homo sapiens, UniProt P32519 1-619); conditions: protein: recombinant; tags: N-terminal GST; dsDNA, one strand shown
# Sequence of ELF1 (P32519 whole entry): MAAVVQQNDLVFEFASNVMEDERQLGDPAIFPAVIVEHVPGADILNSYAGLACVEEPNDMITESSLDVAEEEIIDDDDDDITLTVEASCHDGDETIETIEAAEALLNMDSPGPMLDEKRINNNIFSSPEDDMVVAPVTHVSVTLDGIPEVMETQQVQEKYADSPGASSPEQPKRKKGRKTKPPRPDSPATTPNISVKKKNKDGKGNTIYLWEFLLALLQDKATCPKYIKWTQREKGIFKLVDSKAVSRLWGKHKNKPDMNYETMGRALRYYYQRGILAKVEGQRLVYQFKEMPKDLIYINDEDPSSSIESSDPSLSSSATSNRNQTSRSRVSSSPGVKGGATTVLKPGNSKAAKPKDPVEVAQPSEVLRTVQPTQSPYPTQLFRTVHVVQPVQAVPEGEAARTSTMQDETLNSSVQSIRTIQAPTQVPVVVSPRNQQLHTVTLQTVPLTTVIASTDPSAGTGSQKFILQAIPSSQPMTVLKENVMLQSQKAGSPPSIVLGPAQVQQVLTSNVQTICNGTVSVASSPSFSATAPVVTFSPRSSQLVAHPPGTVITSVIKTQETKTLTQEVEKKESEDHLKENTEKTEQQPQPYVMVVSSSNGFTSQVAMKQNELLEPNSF
# Method in brief: as §1
# EHF = target: T5, EHF (Homo sapiens, UniProt Q9NZC4 1-300); conditions: protein: recombinant; tags: N-terminal GST; dsDNA, one strand shown
# T5 sequence: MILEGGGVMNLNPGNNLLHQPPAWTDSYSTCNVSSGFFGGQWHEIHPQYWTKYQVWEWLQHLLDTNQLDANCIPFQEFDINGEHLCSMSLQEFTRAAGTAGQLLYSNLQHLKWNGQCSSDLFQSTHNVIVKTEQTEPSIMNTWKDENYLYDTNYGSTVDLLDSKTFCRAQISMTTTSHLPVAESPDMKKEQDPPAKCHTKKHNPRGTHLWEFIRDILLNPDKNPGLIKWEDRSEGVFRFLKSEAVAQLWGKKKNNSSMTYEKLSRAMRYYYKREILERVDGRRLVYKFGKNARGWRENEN
# Method in brief: as §1
# SPI1 = SPI1 (Homo sapiens, UniProt P17947 1-270); conditions: protein: recombinant; tags: N-terminal GST; dsDNA, one strand shown
# Method in brief: as §1
# SPIB = SPIB (Homo sapiens, UniProt Q01892 1-262); conditions: protein: recombinant; tags: N-terminal GST; dsDNA, one strand shown
# Sequence of SPIB (Q01892 whole entry): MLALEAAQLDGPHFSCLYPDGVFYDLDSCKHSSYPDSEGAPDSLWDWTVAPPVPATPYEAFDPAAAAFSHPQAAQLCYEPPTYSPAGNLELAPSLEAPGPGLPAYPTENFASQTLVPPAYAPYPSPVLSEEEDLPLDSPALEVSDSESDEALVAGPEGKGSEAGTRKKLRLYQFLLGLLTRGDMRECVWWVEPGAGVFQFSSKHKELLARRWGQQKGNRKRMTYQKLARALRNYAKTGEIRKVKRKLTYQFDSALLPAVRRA
# Method in brief: as §1
# ELK3 = target: T6, ELK3 (Homo sapiens, UniProt P41970 1-407); conditions: protein: recombinant; tags: N-terminal GST; dsDNA, one strand shown
# T6 sequence: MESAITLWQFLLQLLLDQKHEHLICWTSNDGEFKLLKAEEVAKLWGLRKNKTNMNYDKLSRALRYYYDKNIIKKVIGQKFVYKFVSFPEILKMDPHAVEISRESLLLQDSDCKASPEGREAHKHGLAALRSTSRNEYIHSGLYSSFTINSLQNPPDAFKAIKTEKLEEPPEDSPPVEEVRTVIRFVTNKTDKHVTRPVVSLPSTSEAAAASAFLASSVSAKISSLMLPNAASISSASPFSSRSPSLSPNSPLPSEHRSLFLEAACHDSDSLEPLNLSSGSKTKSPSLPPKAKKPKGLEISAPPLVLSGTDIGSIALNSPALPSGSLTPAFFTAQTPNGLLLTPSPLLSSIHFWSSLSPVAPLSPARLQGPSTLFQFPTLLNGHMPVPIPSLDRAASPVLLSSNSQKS
# Method in brief: as §1
# FEV = target: T7, FEV (Homo sapiens, UniProt Q99581 1-238); conditions: protein: recombinant; tags: N-terminal GST; dsDNA, one strand shown
# T7 sequence: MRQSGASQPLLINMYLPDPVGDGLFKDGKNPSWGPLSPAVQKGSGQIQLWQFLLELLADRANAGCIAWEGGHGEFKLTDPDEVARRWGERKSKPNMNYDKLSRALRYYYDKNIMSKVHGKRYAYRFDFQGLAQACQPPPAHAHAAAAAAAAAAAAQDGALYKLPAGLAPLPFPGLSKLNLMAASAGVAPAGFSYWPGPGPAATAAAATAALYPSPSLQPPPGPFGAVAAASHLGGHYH
# Method in brief: as §1
# ETV5 = ETV5 (Homo sapiens, UniProt P41161 1-510); conditions: protein: recombinant; tags: N-terminal GST; dsDNA, one strand shown
# Sequence of ETV5 (P41161 whole entry): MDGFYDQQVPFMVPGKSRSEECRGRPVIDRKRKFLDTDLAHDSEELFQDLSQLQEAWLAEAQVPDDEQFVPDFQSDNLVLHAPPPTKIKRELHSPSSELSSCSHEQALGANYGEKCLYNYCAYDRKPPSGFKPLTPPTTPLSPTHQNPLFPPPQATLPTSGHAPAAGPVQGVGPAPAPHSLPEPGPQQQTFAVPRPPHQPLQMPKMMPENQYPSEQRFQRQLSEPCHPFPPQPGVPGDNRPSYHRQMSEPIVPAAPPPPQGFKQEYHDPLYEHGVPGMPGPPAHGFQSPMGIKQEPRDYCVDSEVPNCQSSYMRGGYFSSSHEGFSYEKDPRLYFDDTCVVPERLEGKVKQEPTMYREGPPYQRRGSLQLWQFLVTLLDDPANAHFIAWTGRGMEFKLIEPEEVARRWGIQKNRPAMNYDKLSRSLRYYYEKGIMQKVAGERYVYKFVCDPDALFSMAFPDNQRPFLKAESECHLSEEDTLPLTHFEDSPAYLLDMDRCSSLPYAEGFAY
# Method in brief: as §1
# HSF1 = HSF1 (Homo sapiens, UniProt Q00613 1-529); conditions: protein: recombinant; tags: N-terminal GST; chain copies: 3; dsDNA, one strand shown
# Sequence of HSF1 (Q00613 whole entry): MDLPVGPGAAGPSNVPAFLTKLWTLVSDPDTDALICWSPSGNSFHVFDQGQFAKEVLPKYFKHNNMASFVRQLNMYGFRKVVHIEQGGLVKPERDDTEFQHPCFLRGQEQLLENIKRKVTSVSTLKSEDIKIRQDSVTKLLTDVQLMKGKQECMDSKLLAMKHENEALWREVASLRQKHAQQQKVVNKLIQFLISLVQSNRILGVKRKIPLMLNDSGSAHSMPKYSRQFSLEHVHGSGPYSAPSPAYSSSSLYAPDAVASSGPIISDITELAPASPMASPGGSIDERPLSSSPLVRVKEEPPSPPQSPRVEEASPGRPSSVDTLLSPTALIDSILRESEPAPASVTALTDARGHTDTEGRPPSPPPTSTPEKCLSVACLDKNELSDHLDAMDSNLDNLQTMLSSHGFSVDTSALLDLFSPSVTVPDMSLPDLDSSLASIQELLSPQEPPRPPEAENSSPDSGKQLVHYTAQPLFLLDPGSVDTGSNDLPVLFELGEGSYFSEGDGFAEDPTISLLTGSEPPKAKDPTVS
# Method in brief: as §1
# SPIC = target: T8, SPIC (Homo sapiens, UniProt Q8N5J4 1-248); conditions: protein: recombinant; tags: N-terminal GST; dsDNA, one strand shown
# T8 sequence: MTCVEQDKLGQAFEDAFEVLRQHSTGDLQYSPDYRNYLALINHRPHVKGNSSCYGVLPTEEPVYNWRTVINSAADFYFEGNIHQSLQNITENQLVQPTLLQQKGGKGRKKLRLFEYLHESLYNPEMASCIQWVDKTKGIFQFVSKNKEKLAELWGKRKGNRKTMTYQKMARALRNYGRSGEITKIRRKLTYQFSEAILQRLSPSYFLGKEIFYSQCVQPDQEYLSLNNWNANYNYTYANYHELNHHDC
# Method in brief: as §1
# ELF4 = ELF4 (Homo sapiens, UniProt Q99607 1-663); conditions: protein: recombinant; tags: N-terminal GST; dsDNA, one strand shown
# Sequence of ELF4 (Q99607 whole entry): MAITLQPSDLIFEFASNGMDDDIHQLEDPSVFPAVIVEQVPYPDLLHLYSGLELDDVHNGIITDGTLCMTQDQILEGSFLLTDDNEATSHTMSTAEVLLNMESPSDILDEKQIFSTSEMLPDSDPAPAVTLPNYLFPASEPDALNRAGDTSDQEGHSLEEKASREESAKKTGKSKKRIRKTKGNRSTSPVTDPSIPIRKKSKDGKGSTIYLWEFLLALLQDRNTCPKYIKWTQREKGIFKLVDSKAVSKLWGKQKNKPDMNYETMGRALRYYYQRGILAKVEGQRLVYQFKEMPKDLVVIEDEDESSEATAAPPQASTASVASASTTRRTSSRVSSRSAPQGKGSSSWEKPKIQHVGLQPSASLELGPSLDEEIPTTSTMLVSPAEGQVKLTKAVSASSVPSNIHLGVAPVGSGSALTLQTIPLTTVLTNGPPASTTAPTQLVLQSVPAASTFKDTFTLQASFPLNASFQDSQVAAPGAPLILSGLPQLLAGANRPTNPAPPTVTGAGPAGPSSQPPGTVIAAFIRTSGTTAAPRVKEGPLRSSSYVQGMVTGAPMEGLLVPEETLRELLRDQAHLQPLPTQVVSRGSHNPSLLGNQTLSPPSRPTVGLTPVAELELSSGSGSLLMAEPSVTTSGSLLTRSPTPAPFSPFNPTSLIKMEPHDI
# Method in brief: as §1
# ELK4 = target: T9, ELK4 (Homo sapiens, UniProt P28324-2 1-405); conditions: protein: recombinant; tags: N-terminal GST; dsDNA, one strand shown
# T9 sequence: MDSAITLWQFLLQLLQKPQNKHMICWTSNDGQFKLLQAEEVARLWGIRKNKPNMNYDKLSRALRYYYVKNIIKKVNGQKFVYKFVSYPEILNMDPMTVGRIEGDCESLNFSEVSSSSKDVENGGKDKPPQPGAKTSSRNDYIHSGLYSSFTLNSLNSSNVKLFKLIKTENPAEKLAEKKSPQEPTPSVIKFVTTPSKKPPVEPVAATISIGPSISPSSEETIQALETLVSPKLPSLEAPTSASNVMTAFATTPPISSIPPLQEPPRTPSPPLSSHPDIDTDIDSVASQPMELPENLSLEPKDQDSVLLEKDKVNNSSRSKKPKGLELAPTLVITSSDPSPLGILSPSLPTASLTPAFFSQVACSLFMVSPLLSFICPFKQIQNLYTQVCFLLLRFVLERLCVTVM
# Method in brief: as §1
# ETV2 = target: T10, ETV2 (Homo sapiens, UniProt O00321 1-342); conditions: protein: recombinant; tags: N-terminal GST; dsDNA, one strand shown
# T10 sequence: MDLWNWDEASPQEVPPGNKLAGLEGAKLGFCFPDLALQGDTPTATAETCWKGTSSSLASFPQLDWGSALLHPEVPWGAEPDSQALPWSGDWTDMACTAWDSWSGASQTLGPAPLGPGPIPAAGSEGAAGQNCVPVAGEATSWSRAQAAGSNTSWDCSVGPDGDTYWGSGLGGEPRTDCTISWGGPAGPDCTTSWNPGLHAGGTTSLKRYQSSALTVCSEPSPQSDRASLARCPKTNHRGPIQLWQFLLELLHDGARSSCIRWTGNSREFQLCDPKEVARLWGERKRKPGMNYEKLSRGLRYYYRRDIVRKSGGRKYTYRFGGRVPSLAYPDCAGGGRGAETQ
# Method in brief: as §1
# ELF3 = target: T11, ELF3 (Homo sapiens, UniProt P78545 1-371); conditions: protein: recombinant; tags: N-terminal GST; dsDNA, one strand shown
# T11 sequence: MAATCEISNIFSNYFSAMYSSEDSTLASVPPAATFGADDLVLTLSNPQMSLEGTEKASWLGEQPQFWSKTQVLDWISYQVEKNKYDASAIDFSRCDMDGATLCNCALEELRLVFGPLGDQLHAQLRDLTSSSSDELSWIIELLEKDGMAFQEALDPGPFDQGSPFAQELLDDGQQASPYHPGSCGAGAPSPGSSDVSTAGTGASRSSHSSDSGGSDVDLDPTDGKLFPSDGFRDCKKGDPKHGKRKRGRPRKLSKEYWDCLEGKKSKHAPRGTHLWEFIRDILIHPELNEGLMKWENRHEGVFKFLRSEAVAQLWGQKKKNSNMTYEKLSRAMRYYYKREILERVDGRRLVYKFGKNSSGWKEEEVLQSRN
# Method in brief: as §1
# CRX = CRX (Homo sapiens, UniProt O43186 1-299); conditions: protein: recombinant; tags: N-terminal GST; dsDNA, one strand shown
# Sequence of CRX (O43186 whole entry): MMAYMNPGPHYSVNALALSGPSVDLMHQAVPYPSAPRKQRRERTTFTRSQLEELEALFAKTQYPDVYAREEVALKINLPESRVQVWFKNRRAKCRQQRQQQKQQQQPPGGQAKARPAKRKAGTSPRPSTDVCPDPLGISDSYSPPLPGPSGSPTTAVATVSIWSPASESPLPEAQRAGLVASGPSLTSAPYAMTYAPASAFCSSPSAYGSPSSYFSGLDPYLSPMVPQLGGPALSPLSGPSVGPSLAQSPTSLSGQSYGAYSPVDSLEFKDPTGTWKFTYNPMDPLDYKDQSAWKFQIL
# Method in brief: as §1
# ETV1 = ETV1 (Homo sapiens, UniProt P50549 1-477); conditions: protein: recombinant; tags: N-terminal GST; dsDNA, one strand shown
# Sequence of ETV1 (P50549 whole entry): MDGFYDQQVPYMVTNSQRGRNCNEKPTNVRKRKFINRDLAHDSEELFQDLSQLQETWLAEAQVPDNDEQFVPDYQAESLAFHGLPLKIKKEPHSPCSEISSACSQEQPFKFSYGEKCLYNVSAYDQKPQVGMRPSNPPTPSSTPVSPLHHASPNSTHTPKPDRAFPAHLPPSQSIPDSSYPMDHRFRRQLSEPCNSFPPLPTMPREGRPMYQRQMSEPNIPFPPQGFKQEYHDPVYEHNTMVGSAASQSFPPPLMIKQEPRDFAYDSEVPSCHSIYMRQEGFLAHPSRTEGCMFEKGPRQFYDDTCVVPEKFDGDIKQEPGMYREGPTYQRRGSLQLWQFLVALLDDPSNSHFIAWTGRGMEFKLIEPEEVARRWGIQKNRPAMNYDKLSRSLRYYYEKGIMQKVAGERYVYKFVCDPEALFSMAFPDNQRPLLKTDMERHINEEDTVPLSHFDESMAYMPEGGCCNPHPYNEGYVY
# Method in brief: as §1
sequence,measurement,setting,value
TACACC,binding signal,FLI1,"1.16 fold enrichment (6-mer frequency, TF over GST control)"
same,binding signal,ELK1,"1.27 fold enrichment (6-mer frequency, TF over GST control)"
same,binding signal,GABPA,"1.14 fold enrichment (6-mer frequency, TF over GST control)"
same,binding signal,ERG,"1.27 fold enrichment (6-mer frequency, TF over GST control)"
same,binding signal,ELF1,"1.17 fold enrichment (6-mer frequency, TF over GST control)"
same,binding signal,EHF,"1.22 fold enrichment (6-mer frequency, TF over GST control)"
same,binding signal,SPI1,"1.1 fold enrichment (6-mer frequency, TF over GST control)"
same,binding signal,SPIB,"1.11 fold enrichment (6-mer frequency, TF over GST control)"
same,binding signal,ELK3,"1.14 fold enrichment (6-mer frequency, TF over GST control)"
same,binding signal,FEV,"1.2 fold enrichment (6-mer frequency, TF over GST control)"
same,binding signal,ETV5,"1.15 fold enrichment (6-mer frequency, TF over GST control)"
same,binding signal,HSF1,"1.03 fold enrichment (6-mer frequency, TF over GST control)"
same,binding signal,SPIC,"1.3 fold enrichment (6-mer frequency, TF over GST control)"
same,binding signal,ELF4,"1.22 fold enrichment (6-mer frequency, TF over GST control)"
same,binding signal,ELK4,"1.16 fold enrichment (6-mer frequency, TF over GST control)"
same,binding signal,ETV2,"1.19 fold enrichment (6-mer frequency, TF over GST control)"
same,binding signal,ELF3,"1.11 fold enrichment (6-mer frequency, TF over GST control)"
same,binding signal,CRX,"1.06 fold enrichment (6-mer frequency, TF over GST control)"
same,binding signal,ETV1,"1.25 fold enrichment (6-mer frequency, TF over GST control)"
